Screening data from PubChem.
Sampled rows, rich in hits. Any-hit rate of the full collection: about 10%.
BAZ2B block – qHTS Assay for Inhibitors of BAZ2B. Bromodomain adjacent to zinc finger domain protein 2B (Homo sapiens), Q9UIF8. Potency, µM (titrated, usually from 114 µM), inactives show at the top dose activity change, negative = inhibition, actives largely listed as inhibitors. AlphaScreen BAZ2B-H3K14Ac peptide displacement. 360,000 tested, 4.4% active; also: potency is read from the fitted curve at half-maximal effect; % is scaled to controls: 0 for no effect and ±100 for the full control effect; nearly all actives have a fitted effect of over 60% in size
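AlphaScreen displacement: compounds (up to 110uM) incubated 30 min at room temperature with a preformed 50 nM BAZ2B/50 nM biotinylated H3K14Ac peptide complex in PBS pH 7.4 with Tween-20. Donor and acceptor beads at 10 ug/mL final added, 20 min light-protected before reading.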
CtBP-E1A inh – qHTS Assay for Inhibitors of the CtBP/E1A Interaction; CtBP / adenovirus E1A interaction (AlphaScreen); 340,000 tested, 0.49% active; AlphaScreen GST-E1A/His-CtBP binding, 1536-well; hits give low values; AID 651724, 2012; activity change, % (test concentration not listed); in the data active = activity change below about -65%; inconclusive = mostly about -30% to -63%; also: % is scaled to controls: 0 for no effect and ±100 for the full control effect
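Steps: dispense buffer (Tris pH 8.0, NaCl 300 mM, TCEP 1 mM, BSA, Tween 20); add 5X protein mix (GST-E1A, His-CtBP, 125 nM each); pin 23 nL compound; 2 h at 37 °C, dark; add 5X beads (50 ug/mL); 1 h; read.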
HP1b binding inh – HTS for Inhibitors of HP1-beta Chromodomain Interactions with Methylated Histone Tails; Chromobox protein homolog 1 (Homo sapiens), P83916; AlphaScreen HP1-beta / biotin-H3K9me3 peptide binding; Potency, µM (doses to about 114 µM), without a hit: top-dose activity change, negative = inhibition, hits mostly inhibitors; 390,000 tested, 0.56% active; also: potency is read from the fitted curve at half-maximal effect; nearly all actives have a fitted effect of over 70% in size
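AlphaScreen: HP1-beta (50 nM) preformed 30 min with biotin-H3(1-18)K9me3 peptide (50 nM) in PBS pH 7.4, 0.01% Tween-20. Compound added for 30 min at RT, then streptavidin donor/nickel chelate acceptor beads (10 ug/mL) for 30 min.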
Six1-Eya2 inh – qHTS Assay for Inhibitors of the Six1/Eya2 Interaction. 360,000 tested, 0.56% active. Homeobox protein SIX1 (Homo sapiens) + Protein phosphatase EYA2 (Homo sapiens), …. AlphaScreen GST-Six1/His-Eya2 binding, biochemical; hits give low values. activity change, % (no concentration beside the values). AID 651725, 2012; in the data active = activity change below about -65%; inconclusive = mostly about -30% to -63%; also: % is scaled to controls: 0 for no effect and ±100 for the full control effect
Target sequence (O00167 whole entry, looked up): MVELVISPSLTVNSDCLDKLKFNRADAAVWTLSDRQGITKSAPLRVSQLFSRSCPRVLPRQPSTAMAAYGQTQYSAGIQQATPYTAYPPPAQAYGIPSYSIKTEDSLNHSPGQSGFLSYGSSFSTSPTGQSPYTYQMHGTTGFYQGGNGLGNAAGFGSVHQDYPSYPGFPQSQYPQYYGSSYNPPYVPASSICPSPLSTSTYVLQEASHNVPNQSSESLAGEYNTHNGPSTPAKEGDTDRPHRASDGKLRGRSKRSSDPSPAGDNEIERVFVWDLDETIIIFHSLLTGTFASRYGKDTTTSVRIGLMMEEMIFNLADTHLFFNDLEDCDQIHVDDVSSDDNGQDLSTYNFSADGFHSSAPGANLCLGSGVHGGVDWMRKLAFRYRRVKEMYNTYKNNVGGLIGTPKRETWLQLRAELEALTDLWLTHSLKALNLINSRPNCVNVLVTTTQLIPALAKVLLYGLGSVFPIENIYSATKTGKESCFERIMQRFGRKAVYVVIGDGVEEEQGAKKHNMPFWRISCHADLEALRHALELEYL
Target sequence (Q15475 whole entry, looked up): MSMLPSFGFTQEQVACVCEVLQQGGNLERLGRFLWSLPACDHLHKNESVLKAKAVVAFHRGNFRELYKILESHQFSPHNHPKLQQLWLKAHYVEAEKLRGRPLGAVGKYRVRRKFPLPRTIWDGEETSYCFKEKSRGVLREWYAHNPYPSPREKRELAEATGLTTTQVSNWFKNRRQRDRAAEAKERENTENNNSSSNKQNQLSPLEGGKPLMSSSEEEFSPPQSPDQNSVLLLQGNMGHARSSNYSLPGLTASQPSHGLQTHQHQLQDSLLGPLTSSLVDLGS
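Six1/Eya2 binding was read as AlphaScreen signal after compounds were pinned into GST-Six1 plus His-tagged Eya2 (5X stock 250/500 nM) in pH 8.0 Tris/NaCl/TCEP buffer, beads added, then incubated 1 h, 37 C, dark.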
JMJD2A Tudor inh – qHTS Assay for Inhibitors of JMJD2A-Tudor Domain. AlphaScreen JMJD2A-Tudor / H3K4me3 peptide binding. Potency, µM (top dose mostly 114 µM), without a hit: at the highest dose activity change, negative = inhibition, hits mostly inhibitors. 390,000 tested, 4.4% active; also: potency is read from the fitted curve at half-maximal effect; % is scaled to controls: 0 for no effect and ±100 for the full control effect; nearly all actives have a fitted effect of over 50% in size
G9a block – qHTS Assay for Inhibitors of Histone Lysine Methyltransferase G9a. Histone-lysine N-methyltransferase EHMT2 (Homo sapiens), Q96KQ7. G9a H3K9 monomethylation, AlphaScreen, 2 h. Potency, µM (titrated, usually from 102 µM), for the others: at the top dose activity, negative = inhibition, hits mostly inhibitors. 350,000 tested, 8.8% active; also: potency is read from the fitted curve at half-maximal effect; % is scaled to controls: 0 for no effect and ±100 for the full control effect; nearly all actives have a fitted effect of over 75% in size
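G9a (20 nM) preincubated 15 min RT with compounds, then 500 nM biotinylated H3K9 peptide and 20 uM SAM added; 2 h RT reaction. Monomethyl-H3K9 product detected by AlphaScreen with anti-H3K9me1 antibody, streptavidin donor and anti-rabbit IgG acceptor beads.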
* = called active by the depositor; [ ] = another dose, or the depositor's remark. Unless noted, calls follow the shape of the dose curve; as a rule, active = well fitted inhibition curve with a large enough effect; inconclusive = small, poorly fitted or top-dose-only effect; inactive = no such curve, though single readings can be large or run the other way.

For CC1(C)Cc2c(c(-c3ccco3)nc3sc4c(NCCCO)ncnc4c23)CO1 the results were BAZ2B block -14%, HP1b binding inh -17%, Six1-Eya2 inh -11 and JMJD2A Tudor inh -32%.
`COc1ccc(NC(=O)CSc2c(C)nn(-c3nnc(C)c(=O)[nH]3)c2C)cc1` gave BAZ2B block 32µM*, CtBP-E1A inh -25, HP1b binding inh 41%, Six1-Eya2 inh inconclusive, JMJD2A Tudor inh 40µM* and G9a block 13µM*.
`CC(=O)c1cc(-c2ccccc2)n(CC(=O)N2CCCC2)c1C` gave BAZ2B block 56µM*, CtBP-E1A inh -20, HP1b binding inh -3%, Six1-Eya2 inh -11, JMJD2A Tudor inh -17% and G9a block inconclusive.
`Cc1ccc(-n2ncc(C(=O)NCCCN3CCc4ccccc4C3)c2C2CCN(C(=O)OC(C)(C)C)CC2)c(C)c1` gave BAZ2B block -10%[57.1 µM], HP1b binding inh -2%, JMJD2A Tudor inh -31% and G9a block inconclusive.
`COc1ccc(-c2nc(CS(=O)CC(=O)NC3CCCC(C)C3C)c(C)o2)cc1OC` (stereo not drawn) gave BAZ2B block -4%, CtBP-E1A inh 0, HP1b binding inh 27%, Six1-Eya2 inh -1, JMJD2A Tudor inh -5% and G9a block 56µM*.
Screening COc1ccc2nc(N=Nc3c(O)ccc4ccccc34)sc2c1 returned BAZ2B block 2.8µM* and G9a block 3.2µM*.
`Cc1ccccc1-n1nc(C)c2c(C(=O)NN)cc(-c3ccncc3)nc21` gave BAZ2B block -6%, CtBP-E1A inh 0, HP1b binding inh 20%, Six1-Eya2 inh -1, JMJD2A Tudor inh -17% and G9a block -6%.
`CCCc1cc(=O)[nH]c(Nc2cc(C)ccc2OC)n1` gave BAZ2B block -2%, HP1b binding inh 18%, JMJD2A Tudor inh -10% and G9a block -3%[59 µM].
For O=C(NCn1ccc(=O)[nH]c1=S)c1ccccc1 the results were BAZ2B block -4%, CtBP-E1A inh 11, HP1b binding inh -14%, Six1-Eya2 inh 9, JMJD2A Tudor inh -19% and G9a block 56µM*.
For COc1ccc(Cn2c(CO)cnc2SCC(=O)NCc2ccco2)cc1 the results were BAZ2B block -15%, HP1b binding inh 17%[57 µM], JMJD2A Tudor inh -26% and G9a block 7%[59 µM].
Cc1nn(-c2ccccc2)c(Cl)c1C1C(C#N)=C(N)OC2=C1C(=O)CC(C)(C)C2 (stereo not drawn) was read as BAZ2B block 3%, CtBP-E1A inh 2, HP1b binding inh 4%, Six1-Eya2 inh -1, JMJD2A Tudor inh -15% and G9a block 16%[59 µM].
Screening Brc1cc2c(cc1/C=N/Nc1nc(N3CCCC3)nc(N3CCOCC3)n1)OCO2 returned BAZ2B block -9%, CtBP-E1A inh -6, HP1b binding inh 7%, Six1-Eya2 inh -17, JMJD2A Tudor inh -27% and G9a block 16µM*.
`Cc1oc(-c2cccc(Cl)c2)nc1CN1CCCC(C(=O)N2CCN(c3ccc(F)cc3)CC2)C1` (stereo not drawn) gave BAZ2B block 10µM*, HP1b binding inh inconclusive, JMJD2A Tudor inh 40µM* and G9a block 18µM*.
Screening Cc1c(C(=O)OCC2CCCCC2)[nH]c2c1C(=O)CC(c1ccccc1Cl)C2 (stereo not drawn) returned BAZ2B block -2%, HP1b binding inh 34%, JMJD2A Tudor inh 1% and G9a block 4%[59 µM].
O=C(N/N=C/c1cc(Br)ccc1O)c1ccncc1 was read as BAZ2B block 20µM*, CtBP-E1A inh -94*, HP1b binding inh 35%, Six1-Eya2 inh -93*, JMJD2A Tudor inh 28µM* and G9a block 59%[12.7 µM].
Screening CCc1ccc(CNC(=O)C(C)n2ccc3cc(S(=O)(=O)N4CCCCCC4)ccc32)cc1 (stereo not drawn) returned BAZ2B block -12%, HP1b binding inh 3%, JMJD2A Tudor inh -16% and G9a block -9%[59 µM].
`CCn1nc(C)c(/C=N/NC(=O)c2ccc3c(c2)c(C)c(C)n3Cc2ccccc2)c1C` gave BAZ2B block inconclusive, CtBP-E1A inh 0, HP1b binding inh -16%, Six1-Eya2 inh -12, JMJD2A Tudor inh 35µM* and G9a block inconclusive.
`Cc1ccc(NC(=O)C(Cc2ccccc2)NS(=O)(=O)c2cccc3nsnc23)c(C)c1` (stereo not drawn) gave HP1b binding inh 8%, JMJD2A Tudor inh inconclusive and G9a block 1%[59 µM].
`C[C@H](Nc1ccc(C(F)(F)F)cc1[N+](=O)[O-])C(=O)O` gave BAZ2B block -15%, HP1b binding inh 1%[57 µM], Six1-Eya2 inh 1, JMJD2A Tudor inh -18% and G9a block 56µM*.
Screening O=C(CCc1nc2ccccc2s1)Nc1ccccc1 returned BAZ2B block -2%, CtBP-E1A inh -14, HP1b binding inh 47%, Six1-Eya2 inh 0, JMJD2A Tudor inh 2% and G9a block 2%.
`CCc1cnc2c(c1SCC(=O)Nc1cc(Cl)ccc1OC)c(=O)n(C)c(=O)n2C` gave BAZ2B block 0%, HP1b binding inh 11%, JMJD2A Tudor inh -5% and G9a block 12%[59 µM].
Screening CSc1nsc(SC)c1NC(=O)OCc1ccccc1 returned BAZ2B block 0%, CtBP-E1A inh 11, HP1b binding inh 33%, Six1-Eya2 inh 8, JMJD2A Tudor inh -7% and G9a block 40µM*.
Screening O=C1C2=C(Nc3ccccc3SC2c2ccc(Cl)c(Cl)c2)c2ccccc21 (stereo not drawn) returned HP1b binding inh inconclusive, JMJD2A Tudor inh 8.9µM* and G9a block 13µM*.
CCc1ccccc1NC(=O)CCNS(=O)(=O)c1ccc2c(c1)CCN2C(=O)C1CC1 was read as BAZ2B block 2%, HP1b binding inh 23%[57 µM], JMJD2A Tudor inh -10% and G9a block 5%[59 µM].
